Screening results from PubChem.
CD11b adhes enh = CD11b/CD18-fibrinogen binding enhancement. K562 CD11b/CD18 adhesion to fibrinogen, ATPlite luminescence. P05107+P11215. hit rate 0.07% among 93,000. AID 1499. activation, % at 10 µM;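 active means 10 µM primary screen giving 50% or more activity, confirmed by 40% or more on retest at that dose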
Mac1 fbg inh = blocks human CD11b/CD18 adhesion to fibrinogen; P05107+P11215; AID 1497; K562 CD11b/CD18 adhesion to fibrinogen, ATPlite luminescence; Mn2+ added to activate the integrin; hit rate 0.54% among 93,000; inhibition, % at 10 µM;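 active means primary inhibition of 50% or more at 10 µM, then 40% or more on retest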
MRP1 act = activates MRP-1 | AID 799 | hit rate 0.61% among 140,000 | viability increase, % at 10 µM | H69AR cells + doxorubicin, viability rescue, CellTiter-Glo;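 active means viability gain under doxorubicin at or above a set limit, the compound median plus 3 SD, cut at about 4.7% in these data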;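 further: MRP-1 overexpressing cells given doxorubicin 25 µM after compound pretreatment; 18-22 h compound pretreatment then 72 h with doxorubicin before readout; 0% = doxorubicin-only wells and 100% = vehicle-treated cells without doxorubicin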
MRP reversal = MRP-mediated drug resistance reversal; hit rate 0.04% among 85,000; H69AR cells + 2 uM doxorubicin, CellTiter-Glo, 72 h; differential viability (reversal), % at 10 µM;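 active means viability drop by adding the cancer drug above about 55%, with treated viability meeting a 40% cutoff, limit read from the data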;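 further: viability without doxorubicin minus viability with 2 µM doxorubicin for each compound; larger differential means the compound sensitizes cells more to doxorubicin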
Cav3 T inh = human Cav3.2 channel inhibition, primary screen; O95180; Cav3.2-expressing cells, Fluo-4 calcium fluorescence FDSS; hits give low values; B-score at 10 µM; hit rate 4% among 100,000;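 active means single-dose well whose peak fluorescence ratio is a statistical outlier from its plate by either plate-standardised score or position-corrected B-score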
Pyk2 oligo antag = blocks oligomerization of human Pyk2 in cells. Q14289. AID 1347419. hit rate 0.83% among 99,000. Q293 cells, Pyk2 FERM NanoBiT luminescence; hits give low values. z-score (the deposit names both 25 µM and 10 µM);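 active means Z-score of -3 or lower, scaled per plate to the spread of control and sample wells; inactive means z-score above -3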;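 further: negative z-score means lost luminescence so less FERM oligomerization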
* hit, by the source's call; x = no result given. Rows were chosen to be rich in hits. Some 4.1% of all compounds tested hit in one or more screens of this group.

SMILES	CD11b adhes enh	Mac1 fbg inh	MRP1 act	MRP reversal	Cav3 T inh	Pyk2 oligo antag
Cc1ccc(-c2nnn(CC(=O)N(c3ccccc3)C(C(=O)NCC3CCCO3)c3ccc(Cl)cc3)n2)cc1 (stereo unspecified)	x	x	1	x	-4.6*	-0.21
Cc1cccc(C)c1OC1(c2ccccc2)OC(=O)c2ccccc21 (stereo unspecified)	x	x	-2	x	-6.6*	-1.4
COc1ccccc1N1CCN(C(c2ccccc2Cl)c2nnnn2C(C)(C)C)CC1 (stereo unspecified)	8	5	0	x	-6.8*	-2
CC(=O)Nc1cccc(NC(=O)c2cc(-c3cccnc3)nc3ccc(Br)cc23)c1	53*	8	-3	x	-3.3	-2.2
O=C(CSCc1cccc(Cl)c1)N/N=C/c1ccc(OCC(=O)N2CCCCC2)cc1	x	x	-3	x	-2.3	-3.4*
Cc1nc2cc(NC(=O)NCc3ccco3)ccc2o1	-2	-3	-2	2	-0.011	1
CCCCc1c(O)nc(SCC(=O)Nc2ccc3c(c2)CCC3)[nH]c1=O	2	10	-2	8	-5.7*	-0.58
O=C(CN1CCC(c2nc3ccccc3s2)CC1)NCc1cccs1	-8	100*	-1	-9	-0.053	0.13
Cc1cccc2cc(CN(Cc3ccc(F)cc3)C(=O)C(F)(F)F)c3nnnn3c12	x	x	1	-2	0.42	-1
COc1ccc(CNc2oc(COc3ccc(Cl)cc3)nc2C#N)cc1	-1	36	-2	7	-4.4*	-1.1
O=c1c2ccccc2c(C=NCCc2ccccc2)c(O)n1Cc1ccccc1	1	13	-2	-4	-3.9*	-0.81
CCCn1c(=O)[nH]c2ccccc21	-4	0	0	-5	0.55	0.66
Cc1ccc(NC(=O)Cn2c(/C=C/c3ccccc3)nc3ccccc32)cc1C	5	-27	-2	x	x	-3.8*
CCN(CC)S(=O)(=O)c1cc(NC(=O)C(=O)c2c(-c3ccccc3)cc3ccccn23)ccc1C	-5	24	6.9*	5	-4.6*	-0.39
Clc1ccccc1CNc1ncnc2nc[nH]c12	6	-12	-3	-9	-1.1	x
COc1cc(S(=O)(=O)Nc2cccc(C)c2)ccc1NC(=O)c1ccncc1	-4	15	5.2*	x	x	x
CCCCNS(=O)(=O)c1ccc2nc(-c3cccnc3)cc(C(=O)NC(C)C)c2c1	x	x	-3	x	x	x
CC(=O)c1ccc(N2CCN(c3ccc(C(F)(F)F)cn3)CC2)cc1	-4	-5	7.8*	x	x	x
COc1cc2c(cc1OC)C(COc1ccc3c(C)cc(=O)oc3c1)N(C(=O)c1ccco1)CC2 (stereo unspecified)	x	x	-4	11	0.99	-1.6
Cc1cc(NC(=O)Cc2csc(-c3ccccc3)n2)ccc1Br	0	6	3	x	x	x
Cc1cc2ncn(C(=O)N3CCC(C)CC3)c2cc1C	x	x	-2	-5	-6.5*	0.64
Cc1c(C(=O)O)c(-c2ccccc2)nn1-c1ccccc1	-2	5	-2	x	-4.3*	-0.11
O=C1CC(c2ccc(F)cc2)CC(O)=C1C=NCCN1CCN(C(=O)Nc2ccccc2)CC1 (stereo unspecified)	-6	-1	2	12	-4.2*	0.89
Cc1[nH]c2ccccc2c1C(=O)C(=O)NCCC1=CCCCC1	0	6	12*	x	x	x
O=C(COc1ccccc1[N+](=O)[O-])OCC(=O)N1CCC(Cc2ccccc2)CC1	x	x	0	x	x	x
SMILES	CD11b adhes enh	Mac1 fbg inh	MRP1 act	MRP reversal	Cav3 T inh	Pyk2 oligo antag
O=C1C2=C(Nc3ccccc3SC2c2ccco2)c2ccccc21 (stereo unspecified)	0	34	-2	-12	-5.1*	-0.54
COc1ccc(NC(=O)Cc2c(O)c3ccccc3[nH]c2=O)cc1	-5	-6	-1	x	0.19	0.9
Cc1noc(/C=C/N(C)C)c1S(=O)(=O)N1CCCC(C(=O)NC2CCCCC2)C1 (stereo unspecified)	1	4	9.3*	-14	1	x
CC(C)N1CCC2(CC1)C(C#N)=C(N)NC(S)=C2C#N	-2	-4	-1	x	x	x
CCN1CCc2c(C#N)c(N3CCCCC3)nc(NCc3ccccc3)c2C1	0	7	-4	-9	-1.4	0.88
C=CCn1c(=N)c(C(=O)OCC)cc2c(=O)n3cccc(C)c3nc21	x	x	x	1	-0.14	x
Fc1ccc(-c2nc3c(Cl)cc(C(F)(F)F)cn3c2Cl)cc1	0	-20	-2	x	x	1.2
Cc1nnc(SCC(=O)N2CCC(c3noc4ccc(F)cc34)CC2)s1	2	2	-4	-24	1	-0.55
CC(C)CCNC(=O)NC(=O)CSc1nnc(COc2ccccc2Cl)o1	12	-19	1	6	-4.8*	0.69
CCCCCCn1c(=O)c(-c2ccccc2)c(O)c2ccccc21	-2	7	-2	23	-7.1*	-0.05
COc1ccc2[nH]c3c(NCCN(C(C)C)C(C)C)ncnc3c2c1	-5	-8	-6	-9	1.3	0.3
N#Cc1nc(COc2ccccc2)oc1N1CCCCCC1	20	2	6.3*	5	-4*	x
CCC(=O)OCc1c(C(F)(F)F)nn(C)c1Sc1ccc(F)cc1	x	x	-4	x	-7.5*	-0.32
Cc1onc(-c2c(F)cccc2Cl)c1C(=O)Nc1sc2c(c1C#N)CCC(C(C)(C)C)C2 (stereo unspecified)	x	x	11*	0	-1.7	0.12
CCOC(=O)C1=C(C)NC2=C(C1c1ccc([N+](=O)[O-])cc1)S(=O)(=O)c1ccccc12 (stereo unspecified)	-1	-15	-3	x	-2	-3*
CCOC(=O)c1cc(NC(=O)C2CCCO2)cc(C(=O)OCC)c1 (stereo unspecified)	0	2	-1	18	0.24	-0.19
Cc1cccn2c(/C=N/OCc3ccc(F)cc3)c(-c3ccc(Cl)cc3)nc12	x	x	-1	x	x	0.27
Cc1cc(C)nc(NS(=O)(=O)c2ccc(NC(=O)c3cccs3)cc2)n1	-5	10	-4	18	x	0.02
Cc1ccc(-c2nc(CS(=O)CC(=O)NCc3ccc(Cl)cc3)c(C)o2)cc1 (stereo unspecified)	-2	-16	-4	9	-6*	x
COc1ccc(/C=C2\CCc3ccccc3C2=O)cc1Cn1cccn1	-1	9	-3	x	-3.7*	-2.5
Cc1nc2ccc(-n3ccc(=O)cc3)cc2s1	-2	-15	-1	4	0.023	-0.1
CCOc1ccccc1C1NC(=O)NC(C)=C1C(=O)OC1CCCC1C (stereo unspecified)	12	-21	-4	-59	-5.3*	-1.3
Cc1ccc(S(=O)(=O)Cn2nnnc2CN(Cc2ccco2)Cc2cccs2)cc1	x	x	-3	1	-1.9	-0.67
O=c1c2ccccc2c(-c2ccc(Cl)cc2)nn1-c1ccccc1	4	8	0	x	x	-0.21
Cc1cc(N2CCN(c3nc4ccccc4s3)CC2)n2ncnc2n1	-12	74*	-2	-20	0.64	0.52
CCCCN(CCCC)c1nc2ccccc2nc1C(C#N)C(=O)NCCCOC (stereo unspecified)	8	-1	-1	1	-8.1*	0.55
